Screening data (PubChem BioAssay)
This is a sample that favours compounds with a hit; in the whole collection about 4.1% have one here.
MEKK2 WT-MEK5: raises or lowers MEK5 binding to wildtype human MEKK2 PB1 domain. Q9Y2U5. bead flow cytometry, Alexa488-MEK5 binding to MEKK2 WT; actives lie on both sides. binding response (% of control), % at 10 µM. 1.1% of 290,000 active; in the data active = binding response below about 67% or above about 130%
CHT PAM: allosteric activators of human choline transporter CHT. Q9GZV3. AID 488977. CHT-expressing cells, membrane potential dye, choline EC20; active compounds read high; LV-AA mutant CHT in HEK293 cells. B-score at 10 µM. 0.49% of 310,000 active;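 active = initial fluorescence not abnormally high and integrated response B-score, plate-corrected, over 3 SD above library mean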
CHT inh: inhibitors of human choline transporter CHT. Q9GZV3. CHT-expressing cells, membrane potential dye, choline response; active compounds read low. B-score at 10 µM. 0.86% of 310,000 active;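 active = B-score over 3 SD under the library average, and starting fluorescence ratio not unusually high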;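 note: choline stimulus applied at its EC90 after an EC20 pre-addition; B-score computed on integrated fluorescence ratio after choline addition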
MEKK2mut PB1 HTS: signal of MEK5 binding to mutant human MEKK2 PB1 domain | bead flow cytometry, Alexa488-MEK5 binding to MEKK2 mutant | percent response, % at 10 µM | 0.35% of 290,000 active | AID 1530; in the data active = percent response above about 24%, passing the limit was not always enough
MEKK3 PB1 HTS: MEKK3-MEK5 PB1 interaction, increase or decrease | Q99759 | bead-based flow cytometry, Alexa488-MEK5 binding to MEKK3; actives lie on both sides; 0 = blocked by unlabeled MEK5, 100 = vehicle | binding response (% of control), % at 10 µM | 1.4% of 290,000 active;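 active = binding response more than 3 SD above or below the average of its plate-row segment, actives on both sides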;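 note: Alexa488 bead fluorescence after subtracting the streptavidin-only scavenger bead signal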
Target sequence (Q99759 whole entry, looked up): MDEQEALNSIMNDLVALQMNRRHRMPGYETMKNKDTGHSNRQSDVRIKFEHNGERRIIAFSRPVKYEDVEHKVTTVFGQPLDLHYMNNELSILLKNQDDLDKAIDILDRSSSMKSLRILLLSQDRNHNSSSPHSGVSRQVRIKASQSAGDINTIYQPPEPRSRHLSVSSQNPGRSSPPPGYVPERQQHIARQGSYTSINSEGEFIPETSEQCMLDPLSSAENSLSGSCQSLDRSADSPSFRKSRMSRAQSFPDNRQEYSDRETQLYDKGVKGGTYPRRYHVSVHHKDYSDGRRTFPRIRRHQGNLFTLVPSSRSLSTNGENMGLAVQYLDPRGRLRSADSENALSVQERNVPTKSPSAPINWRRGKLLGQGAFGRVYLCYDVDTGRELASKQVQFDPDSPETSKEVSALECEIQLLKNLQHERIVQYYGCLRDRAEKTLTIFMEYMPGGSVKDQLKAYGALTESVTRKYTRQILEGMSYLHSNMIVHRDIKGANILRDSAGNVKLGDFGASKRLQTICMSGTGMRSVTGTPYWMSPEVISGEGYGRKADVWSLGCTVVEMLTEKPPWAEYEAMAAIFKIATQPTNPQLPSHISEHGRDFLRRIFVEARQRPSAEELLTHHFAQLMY
SUMO Mot1 rescue: SUMOylation pathway inhibition by Mot1-301 growth rescue; S. cerevisiae Mot1-301 growth rescue, ATP luminescence, 38.5C; percent above DMSO median, 100 means doubled; growth rescue, % at 18.8 µM; 1% of 320,000 active; AID 2716;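 active = every valid replicate shows activation above 250% relative to neutral control wells; inactive = the rest, any valid replicate at or below 250%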;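 note: OY570 slx delta 5 strain wells were the positive control but not used for scaling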
MEKK2wt confirm: raises or lowers MEK5 binding to wildtype human MEKK2, retest; shares compounds with MEKK3 PB1 HTS; bead flow cytometry, Alexa488-MEK5 binding to MEKK2 WT; actives lie on both sides; binding response (% of control), % at 10 µM; 2.4% of 5,900 active; in the data active = binding response below about 16% or above about 210%; inactive = in between
MEKK2mut confirm: signal of MEK5 binding to mutant human MEKK2, retest; shares compounds with MEKK3 PB1 HTS; bead flow cytometry, Alexa488-MEK5 binding to MEKK2 mutant; percent response, % at 10 µM; 2% of 5,900 active; in the data active = percent response mostly above about 71%, no sharp cut-off; inactive = mostly below about 38%;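 note: higher means compound restores mutant binding toward wildtype level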
MEKK3 confirm: confirmation of inhibitors of MEK5 binding to human MEKK3. 1.8% of 5,900 active. AID 1894. shares compounds with MEKK3 PB1 HTS. binding response (% of control), % at 10 µM. bead flow cytometry, Alexa488-MEK5 binding to MEKK3; active compounds read low;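 active = binding response below 72% of control, or above a set upper limit, though filed actives all read lower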;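 note: 100% = DMSO only wells and 0% = binding blocked by excess unlabeled MEK5; lower values mean stronger disruption of MEK5 binding to MEKK3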
Starred values were filed as active, the others as inactive; [ ] = remark or other dose.

For COCCn1c(SCC(=O)Nc2nnc(C)s2)nnc1-c1ccoc1C the results were MEKK2 WT-MEK5 120.0, CHT PAM inactive, CHT inh inactive, MEKK2mut PB1 HTS 5.0, MEKK3 PB1 HTS 129.0*, SUMO Mot1 rescue -14.5, MEKK2wt confirm 98.0, MEKK2mut confirm -5.0 and MEKK3 confirm 100.0.
COc1cc(NS(=O)(=O)c2ccc(NC(=S)NC(C)=O)cc2)nc(OC)n1 was read as CHT PAM inactive, CHT inh inactive and SUMO Mot1 rescue 6.7.
CON(C)C(=O)CC(CNC(=O)OC(C)(C)C)c1ccc(Cl)cc1 (centres undefined) was read as SUMO Mot1 rescue 4.0.
`CCc1ccc(NC(=O)CO/N=C(\C)c2cc3ccccc3o2)cc1` gave MEKK2 WT-MEK5 101.0, CHT PAM inactive, CHT inh inactive, MEKK2mut PB1 HTS -1.0, MEKK3 PB1 HTS 136.0*, SUMO Mot1 rescue -1.8, MEKK2wt confirm 98.0, MEKK2mut confirm 2.0 and MEKK3 confirm 101.0.
For O=C(COC(=O)c1ccc(S(=O)(=O)N2CCc3ccccc3C2)cc1)NC1CCS(=O)(=O)C1 (centres undefined) the results were MEKK2 WT-MEK5 58.0, CHT PAM inactive, CHT inh inactive, MEKK2mut PB1 HTS -17.0, MEKK3 PB1 HTS 50.0*[inhibitor], SUMO Mot1 rescue -2.3, MEKK2wt confirm 105.0, MEKK2mut confirm 5.0 and MEKK3 confirm 102.0.
`CCCn1c(-c2cccs2)nc2ccccc21` gave MEKK2 WT-MEK5 97.0, CHT PAM inactive, CHT inh inactive, MEKK2mut PB1 HTS 0.0, MEKK3 PB1 HTS 97.0 and SUMO Mot1 rescue -20.4.
`Cc1cccc(NC(=S)N2CCN(Cc3ccc4c(c3)OCO4)CC2)c1C` gave MEKK2 WT-MEK5 108.0, CHT PAM inactive, CHT inh inactive, MEKK2mut PB1 HTS 4.0 and MEKK3 PB1 HTS 104.0.
CCc1ccc2nc(N(CCCN(C)C)C(=O)c3ccc(S(=O)(=O)N(C)C4CCCCC4)cc3)sc2c1 was read as MEKK2 WT-MEK5 210.0*, CHT PAM inactive, CHT inh inactive, MEKK2mut PB1 HTS 51.0*, MEKK3 PB1 HTS 114.0, SUMO Mot1 rescue -38.6, MEKK2wt confirm 194.0, MEKK2mut confirm 58.0 and MEKK3 confirm 107.0.
Screening N#CNC(N)=Nc1cccc(Cl)c1 returned MEKK2 WT-MEK5 126.0, CHT PAM inactive, CHT inh inactive, MEKK2mut PB1 HTS 8.0, MEKK3 PB1 HTS 122.0*, SUMO Mot1 rescue -10.6, MEKK2wt confirm 101.0, MEKK2mut confirm -2.0 and MEKK3 confirm 100.0.
`Cc1[nH]c2ccccc2c1C(=O)C(=O)N1CCN(c2cccc(Cl)c2)CC1` gave MEKK2 WT-MEK5 97.0, CHT PAM inactive, CHT inh inactive, MEKK2mut PB1 HTS -2.0, MEKK3 PB1 HTS 96.0 and SUMO Mot1 rescue 31.9.
C=CCNc1nc2ccccc2nc1NS(=O)(=O)c1ccc(F)cc1 was read as MEKK2 WT-MEK5 108.0, CHT PAM inactive, CHT inh inactive, MEKK2mut PB1 HTS 11.0, MEKK3 PB1 HTS 105.0 and SUMO Mot1 rescue 6.5.
For OC1CCCN(CC(O)c2ccccc2)C1 (centres undefined) the results were MEKK2 WT-MEK5 104.0, CHT PAM inactive, CHT inh inactive, MEKK2mut PB1 HTS 4.0, MEKK3 PB1 HTS 102.0 and SUMO Mot1 rescue 10.3.
Clc1ccc(OCCCN2CCc3ccccc3C2)c(Br)c1 was read as MEKK2 WT-MEK5 134.0*, CHT PAM inactive, CHT inh inactive, MEKK2mut PB1 HTS 20.0, MEKK3 PB1 HTS 105.0, SUMO Mot1 rescue 17.3, MEKK2wt confirm 102.0, MEKK2mut confirm -1.0 and MEKK3 confirm 101.0.
Screening CCNC(=S)N(CCc1c(C)[nH]c2ccc(F)cc12)Cc1cccnc1 returned MEKK2 WT-MEK5 133.0, CHT PAM inactive, CHT inh inactive, MEKK2mut PB1 HTS 35.0*, MEKK3 PB1 HTS 107.0, SUMO Mot1 rescue -11.4, MEKK2wt confirm 121.0, MEKK2mut confirm 12.0 and MEKK3 confirm 103.0.
`Cc1cc(OC(C)C(=O)NCCN2CCOCC2)c2c(C)cc(=O)oc2c1` (centres undefined) gave MEKK2 WT-MEK5 101.0, CHT PAM inactive, CHT inh inactive, MEKK2mut PB1 HTS -1.0, MEKK3 PB1 HTS 104.0 and SUMO Mot1 rescue -3.5.
`OC(c1cc(-c2ccc(C(F)(F)F)cc2)nc(C(F)(F)F)c1)C1CCCCN1` (centres undefined) gave MEKK2 WT-MEK5 165.0*, CHT PAM inactive, CHT inh inactive, MEKK2mut PB1 HTS 57.0*, MEKK3 PB1 HTS 111.0, SUMO Mot1 rescue -0.2, MEKK2wt confirm 153.0, MEKK2mut confirm 32.0 and MEKK3 confirm 103.0.
O=C(NC12CC3CC(CC(C3)C1)C2)C1CC(=O)N(c2ccccc2)C1 (centres undefined) was read as MEKK2 WT-MEK5 100.0, CHT PAM inactive, CHT inh inactive, MEKK2mut PB1 HTS 25.0*, MEKK3 PB1 HTS 107.0, SUMO Mot1 rescue -0.3, MEKK2wt confirm 99.0, MEKK2mut confirm -3.0 and MEKK3 confirm 99.0.
COc1ccc(OCc2cc(C(=O)NC3CCc4ccccc43)no2)c(Cl)c1 (centres undefined) was read as MEKK2 WT-MEK5 110.0, CHT PAM inactive, CHT inh inactive, MEKK2mut PB1 HTS 7.0, MEKK3 PB1 HTS 102.0 and SUMO Mot1 rescue -6.5.
`CCN1CCN(C(=O)c2cc(COc3ccc(F)cc3F)on2)[C@@H](C)C1=O` gave MEKK2 WT-MEK5 96.0, CHT PAM inactive, CHT inh inactive, MEKK2mut PB1 HTS -9.0, MEKK3 PB1 HTS 101.0 and SUMO Mot1 rescue -4.7.
C=CCSC1=N/C(=C\c2cc(OCC)c(OC(C)=O)c([N+](=O)[O-])c2)C(=O)S1 was read as MEKK2 WT-MEK5 87.0, CHT PAM inactive, CHT inh inactive, MEKK2mut PB1 HTS -3.0, MEKK3 PB1 HTS 90.0 and SUMO Mot1 rescue -13.4.
